Data taken from PMC7862700, “An all-to-all approach to the identification of sequence-specific readers for epigenetic DNA modifications on cytosine”.

Tests used:
Experiment in all cases: DAPPL (digital affinity profiling via proximity ligation, sequencing); 10 mM Tris-HCl pH 7.5, 50 mM NaCl, 1 mM DTT, 4% glycerol, room temperature, 30 min; GST-TFs on glutathione beads, 16-mer random dsDNA library, 0.1% formaldehyde crosslink after washing; high values mean tight binding
Conditions in all cases: protein: recombinant; tags: N-terminal GST; dsDNA, one strand shown
FLI1 = target: T1, FLI1 (Homo sapiens, UniProt Q01543 1-452)
T1 sequence: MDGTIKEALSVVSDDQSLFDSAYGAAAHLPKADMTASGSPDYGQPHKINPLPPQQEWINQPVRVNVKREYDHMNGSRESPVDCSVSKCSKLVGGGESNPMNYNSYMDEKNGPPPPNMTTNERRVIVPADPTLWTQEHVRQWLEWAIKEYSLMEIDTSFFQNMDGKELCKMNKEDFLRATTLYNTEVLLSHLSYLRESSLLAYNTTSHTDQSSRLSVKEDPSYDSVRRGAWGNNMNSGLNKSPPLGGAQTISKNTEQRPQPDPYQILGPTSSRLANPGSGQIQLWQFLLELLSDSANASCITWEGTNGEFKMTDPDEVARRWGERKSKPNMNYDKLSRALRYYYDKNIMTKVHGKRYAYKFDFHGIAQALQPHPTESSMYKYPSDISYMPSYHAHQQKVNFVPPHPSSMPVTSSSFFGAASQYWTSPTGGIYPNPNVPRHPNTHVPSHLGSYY
Procedure, shortened: (§1)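 Human transcription factors fused to GST were expressed in yeast, captured on glutathione beads, given DNA barcodes and pooled with a GST-only negative control. Pools were incubated with 200 nmole of a 16-mer random double-stranded DNA library in Tris/NaCl/DTT/glycerol buffer at room temperature for 30 min. They were then washed, crosslinked with 0.1% formaldehyde, proximity-ligated (BsaI/T4 ligase, 1 h, 37 °C), PCR-amplified and sequenced on an Illumina NextSeq500. Binding signal is each 6-mer's read frequency for a factor divided by its frequency for the GST control.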

ELK1 = target: T2, ELK1 (Homo sapiens, UniProt P19419 1-428)
T2 sequence: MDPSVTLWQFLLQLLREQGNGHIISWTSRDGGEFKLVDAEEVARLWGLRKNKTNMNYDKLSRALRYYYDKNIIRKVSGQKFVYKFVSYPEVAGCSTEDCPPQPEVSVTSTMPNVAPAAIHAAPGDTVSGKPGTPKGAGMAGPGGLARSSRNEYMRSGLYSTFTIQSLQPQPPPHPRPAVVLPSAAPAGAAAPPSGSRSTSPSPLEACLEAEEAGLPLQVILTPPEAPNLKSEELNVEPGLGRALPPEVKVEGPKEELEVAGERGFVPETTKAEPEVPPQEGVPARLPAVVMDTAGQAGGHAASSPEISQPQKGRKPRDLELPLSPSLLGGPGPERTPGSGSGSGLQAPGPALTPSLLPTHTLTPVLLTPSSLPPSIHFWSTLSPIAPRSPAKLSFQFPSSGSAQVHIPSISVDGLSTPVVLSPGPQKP
Procedure, shortened: as §1

GABPA = target: T3, GABPA (Homo sapiens, UniProt Q06546 1-454)
T3 sequence: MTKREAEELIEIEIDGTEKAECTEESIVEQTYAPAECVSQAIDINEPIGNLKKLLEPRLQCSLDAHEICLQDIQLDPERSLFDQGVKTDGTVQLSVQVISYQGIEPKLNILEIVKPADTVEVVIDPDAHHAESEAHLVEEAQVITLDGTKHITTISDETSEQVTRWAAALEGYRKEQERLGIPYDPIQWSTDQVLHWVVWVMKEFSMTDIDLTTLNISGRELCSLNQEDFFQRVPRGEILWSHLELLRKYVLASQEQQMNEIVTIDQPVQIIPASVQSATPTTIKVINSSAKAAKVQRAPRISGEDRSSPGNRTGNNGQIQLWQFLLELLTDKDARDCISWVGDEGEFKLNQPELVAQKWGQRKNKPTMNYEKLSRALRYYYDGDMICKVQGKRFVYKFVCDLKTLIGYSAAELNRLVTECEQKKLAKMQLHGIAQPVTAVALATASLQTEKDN
Procedure, shortened: as §1

ERG = target: T4, ERG (Homo sapiens, UniProt P11308 1-479)
T4 sequence: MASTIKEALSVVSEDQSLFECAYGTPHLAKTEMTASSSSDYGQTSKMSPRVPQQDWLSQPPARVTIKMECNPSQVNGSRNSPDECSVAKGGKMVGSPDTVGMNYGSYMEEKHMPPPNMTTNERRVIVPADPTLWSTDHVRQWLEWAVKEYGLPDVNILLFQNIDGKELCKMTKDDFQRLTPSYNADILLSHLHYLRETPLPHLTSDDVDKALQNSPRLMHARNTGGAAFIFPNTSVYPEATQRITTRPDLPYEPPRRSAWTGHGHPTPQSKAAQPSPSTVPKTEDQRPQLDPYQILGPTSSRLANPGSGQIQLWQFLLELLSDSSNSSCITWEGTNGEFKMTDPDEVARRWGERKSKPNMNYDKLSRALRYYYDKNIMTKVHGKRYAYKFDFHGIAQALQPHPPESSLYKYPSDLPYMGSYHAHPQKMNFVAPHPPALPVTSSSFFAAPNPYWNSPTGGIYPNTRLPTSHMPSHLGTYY
Procedure, shortened: as §1

ELF1 = ELF1 (Homo sapiens, UniProt P32519 1-619)
Sequence of ELF1 (P32519 whole entry): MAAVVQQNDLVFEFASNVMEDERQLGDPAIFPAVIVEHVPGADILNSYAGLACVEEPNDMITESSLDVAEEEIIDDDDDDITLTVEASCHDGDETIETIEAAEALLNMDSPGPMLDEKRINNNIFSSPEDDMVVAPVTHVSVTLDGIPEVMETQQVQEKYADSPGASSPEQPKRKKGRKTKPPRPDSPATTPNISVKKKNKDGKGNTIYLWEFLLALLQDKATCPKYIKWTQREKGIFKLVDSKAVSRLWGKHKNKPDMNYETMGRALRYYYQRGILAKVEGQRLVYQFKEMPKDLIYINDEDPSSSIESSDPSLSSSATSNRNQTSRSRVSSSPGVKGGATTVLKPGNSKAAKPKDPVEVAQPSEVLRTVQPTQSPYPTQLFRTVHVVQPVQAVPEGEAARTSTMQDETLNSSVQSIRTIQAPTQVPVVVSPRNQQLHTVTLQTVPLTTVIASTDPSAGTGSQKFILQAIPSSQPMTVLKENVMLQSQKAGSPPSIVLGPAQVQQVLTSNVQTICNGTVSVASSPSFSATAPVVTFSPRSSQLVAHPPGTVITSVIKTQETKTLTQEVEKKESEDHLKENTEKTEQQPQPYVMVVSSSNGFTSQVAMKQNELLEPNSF
Procedure, shortened: as §1

EHF = target: T5, EHF (Homo sapiens, UniProt Q9NZC4 1-300)
T5 sequence: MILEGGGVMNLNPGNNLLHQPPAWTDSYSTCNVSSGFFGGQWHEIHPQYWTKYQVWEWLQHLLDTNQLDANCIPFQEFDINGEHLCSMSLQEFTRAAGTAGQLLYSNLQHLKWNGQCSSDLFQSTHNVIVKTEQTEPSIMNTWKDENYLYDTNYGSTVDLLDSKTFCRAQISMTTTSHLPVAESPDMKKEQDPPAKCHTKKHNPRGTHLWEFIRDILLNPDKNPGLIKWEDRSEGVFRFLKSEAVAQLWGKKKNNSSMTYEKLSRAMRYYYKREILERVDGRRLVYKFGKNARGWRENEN
Procedure, shortened: as §1

SPI1 = SPI1 (Homo sapiens, UniProt P17947 1-270)
Procedure, shortened: as §1

SPIB = SPIB (Homo sapiens, UniProt Q01892 1-262)
Sequence of SPIB (Q01892 whole entry): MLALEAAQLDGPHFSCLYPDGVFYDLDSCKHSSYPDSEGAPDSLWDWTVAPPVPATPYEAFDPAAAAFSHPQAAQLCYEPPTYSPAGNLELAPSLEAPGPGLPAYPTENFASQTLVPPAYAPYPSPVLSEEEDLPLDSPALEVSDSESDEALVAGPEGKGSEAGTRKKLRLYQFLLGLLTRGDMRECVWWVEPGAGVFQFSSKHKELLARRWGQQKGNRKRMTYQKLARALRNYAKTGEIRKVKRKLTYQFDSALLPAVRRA
Procedure, shortened: as §1

ELK3 = target: T6, ELK3 (Homo sapiens, UniProt P41970 1-407)
T6 sequence: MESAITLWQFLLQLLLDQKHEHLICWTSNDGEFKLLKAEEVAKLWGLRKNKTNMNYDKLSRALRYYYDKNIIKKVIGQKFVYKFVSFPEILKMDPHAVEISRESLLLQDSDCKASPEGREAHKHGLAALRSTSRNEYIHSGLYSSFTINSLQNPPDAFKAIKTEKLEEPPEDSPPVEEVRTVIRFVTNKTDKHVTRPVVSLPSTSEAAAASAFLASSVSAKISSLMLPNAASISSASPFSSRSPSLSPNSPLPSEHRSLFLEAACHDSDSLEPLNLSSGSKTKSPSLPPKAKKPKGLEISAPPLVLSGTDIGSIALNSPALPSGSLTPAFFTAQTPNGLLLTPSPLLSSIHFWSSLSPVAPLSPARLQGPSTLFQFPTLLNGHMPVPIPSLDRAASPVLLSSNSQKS
Procedure, shortened: as §1

Question: For CCGACT, which binding signal (FLI1) is on record?
Answer: 1.43 fold enrichment (6-mer frequency, TF over GST control)

Question: What about the binding signal (ELK1) of the same sequence?
Answer: 1.6 fold enrichment (6-mer frequency, TF over GST control)

Question: What about the binding signal (GABPA) of the same sequence?
Answer: 1.48 fold enrichment (6-mer frequency, TF over GST control)

Question: What about the binding signal (ERG) of the same sequence?
Answer: 1.52 fold enrichment (6-mer frequency, TF over GST control)

Question: What about the binding signal (ELF1) of the same sequence?
Answer: 1.44 fold enrichment (6-mer frequency, TF over GST control)

Question: And the binding signal (EHF)?
Answer: 1.48 fold enrichment (6-mer frequency, TF over GST control)

Question: And the binding signal (SPI1)?
Answer: 1.4 fold enrichment (6-mer frequency, TF over GST control)

Question: What about the binding signal (SPIB) of the same sequence?
Answer: 1.64 fold enrichment (6-mer frequency, TF over GST control)

Question: And the binding signal (ELK3)?
Answer: 1.58 fold enrichment (6-mer frequency, TF over GST control)

Question: TGCGTA was tested. Which binding signal (FLI1) did it give?
Answer: 1.15 fold enrichment (6-mer frequency, TF over GST control)

Question: And the binding signal (ELK1)?
Answer: 1.15 fold enrichment (6-mer frequency, TF over GST control)

Question: And the binding signal (GABPA)?
Answer: 1.06 fold enrichment (6-mer frequency, TF over GST control)

Question: And the binding signal (ERG)?
Answer: 1.05 fold enrichment (6-mer frequency, TF over GST control)

Question: And the binding signal (ELF1)?
Answer: 1.1 fold enrichment (6-mer frequency, TF over GST control)

Question: What about the binding signal (EHF) of the same sequence?
Answer: 1.06 fold enrichment (6-mer frequency, TF over GST control)

Question: And the binding signal (SPI1)?
Answer: 1.17 fold enrichment (6-mer frequency, TF over GST control)

Question: What about the binding signal (SPIB) of the same sequence?
Answer: 1.22 fold enrichment (6-mer frequency, TF over GST control)

Question: What about the binding signal (ELK3) of the same sequence?
Answer: 1.09 fold enrichment (6-mer frequency, TF over GST control)

Question: Which results are given for TCCCGT?
Answer: binding signal (FLI1): 1.24 fold enrichment (6-mer frequency, TF over GST control); binding signal (ELK1): 1.23 fold enrichment (6-mer frequency, TF over GST control); binding signal (GABPA): 1.26 fold enrichment (6-mer frequency, TF over GST control); binding signal (ERG): 1.37 fold enrichment (6-mer frequency, TF over GST control); binding signal (ELF1): 1.26 fold enrichment (6-mer frequency, TF over GST control); binding signal (EHF): 1.35 fold enrichment (6-mer frequency, TF over GST control); binding signal (SPI1): 1.43 fold enrichment (6-mer frequency, TF over GST control); binding signal (SPIB): 1.3 fold enrichment (6-mer frequency, TF over GST control); binding signal (ELK3): 1.3 fold enrichment (6-mer frequency, TF over GST control)

Question: GCCCGC was tested. Which binding signal (FLI1) did it give?
Answer: 1.09 fold enrichment (6-mer frequency, TF over GST control)

Question: What about the binding signal (ELK1) of the same sequence?
Answer: 1.15 fold enrichment (6-mer frequency, TF over GST control)

Question: And the binding signal (GABPA)?
Answer: 1.1 fold enrichment (6-mer frequency, TF over GST control)

Question: And the binding signal (ERG)?
Answer: 1.1 fold enrichment (6-mer frequency, TF over GST control)

Question: And the binding signal (ELF1)?
Answer: 1.07 fold enrichment (6-mer frequency, TF over GST control)

Question: And the binding signal (EHF)?
Answer: 1.09 fold enrichment (6-mer frequency, TF over GST control)

Question: And the binding signal (SPI1)?
Answer: 1.01 fold enrichment (6-mer frequency, TF over GST control)

Question: What about the binding signal (SPIB) of the same sequence?
Answer: 1.03 fold enrichment (6-mer frequency, TF over GST control)

Question: And the binding signal (ELK3)?
Answer: 1.24 fold enrichment (6-mer frequency, TF over GST control)

Question: Which results are given for CCGTCC?
Answer: binding signal (FLI1): 1.37 fold enrichment (6-mer frequency, TF over GST control); binding signal (ELK1): 1.37 fold enrichment (6-mer frequency, TF over GST control); binding signal (GABPA): 1.29 fold enrichment (6-mer frequency, TF over GST control); binding signal (ERG): 1.42 fold enrichment (6-mer frequency, TF over GST control); binding signal (ELF1): 1.37 fold enrichment (6-mer frequency, TF over GST control); binding signal (EHF): 1.42 fold enrichment (6-mer frequency, TF over GST control); binding signal (SPI1): 1.21 fold enrichment (6-mer frequency, TF over GST control); binding signal (SPIB): 1.25 fold enrichment (6-mer frequency, TF over GST control); binding signal (ELK3): 1.39 fold enrichment (6-mer frequency, TF over GST control)

Question: For TTTTTT, which binding signal (FLI1) is on record?
Answer: 1.12 fold enrichment (6-mer frequency, TF over GST control)

Question: What about the binding signal (ELK1) of the same sequence?
Answer: 1.05 fold enrichment (6-mer frequency, TF over GST control)

Question: And the binding signal (GABPA)?
Answer: 1.25 fold enrichment (6-mer frequency, TF over GST control)

Question: What about the binding signal (ERG) of the same sequence?
Answer: 1.12 fold enrichment (6-mer frequency, TF over GST control)

Question: And the binding signal (ELF1)?
Answer: 1.25 fold enrichment (6-mer frequency, TF over GST control)

Question: And the binding signal (EHF)?
Answer: 1.2 fold enrichment (6-mer frequency, TF over GST control)

Question: What about the binding signal (SPI1) of the same sequence?
Answer: 1.36 fold enrichment (6-mer frequency, TF over GST control)

Question: What about the binding signal (SPIB) of the same sequence?
Answer: 1.22 fold enrichment (6-mer frequency, TF over GST control)

Question: What about the binding signal (ELK3) of the same sequence?
Answer: 1.34 fold enrichment (6-mer frequency, TF over GST control)

Question: What does the source list for CTGCGT?
Answer: binding signal (FLI1): 1.12 fold enrichment (6-mer frequency, TF over GST control); binding signal (ELK1): 1.15 fold enrichment (6-mer frequency, TF over GST control); binding signal (GABPA): 1.16 fold enrichment (6-mer frequency, TF over GST control); binding signal (ERG): 1.13 fold enrichment (6-mer frequency, TF over GST control); binding signal (ELF1): 1.17 fold enrichment (6-mer frequency, TF over GST control); binding signal (EHF): 1.18 fold enrichment (6-mer frequency, TF over GST control); binding signal (SPI1): 1.16 fold enrichment (6-mer frequency, TF over GST control); binding signal (SPIB): 1.12 fold enrichment (6-mer frequency, TF over GST control); binding signal (ELK3): 1.24 fold enrichment (6-mer frequency, TF over GST control)
